# From PubChem BioAssay (Tox21)
# Several values for one entry are separate records, joined by “and”; a condition that tells them apart may be missing. Equal entries are not always repeated. Some structures have more than one record in an assay (separate samples or runs), and their calls can disagree. Activity calls are given as the source filed them. Unless noted, calls come from the whole dose curve; as a rule, active = well fitted curve in the direction sought with a large enough effect in the repeat runs; inconclusive = weak or mixed curves; inactive = no such curve, though single readings can be large; an effect the other way counts as inactive or inconclusive.
# Key:
# [1] = qHTS assay to identify small molecule antagonists of the glucocorticoid receptor (GR) signaling pathway - cell viability counter screen (AID 720693); note: nearly all actives have a fitted effect of over 55% in size; note: potency is the fitted concentration of half-maximal effect
# [2] = qHTS assay for identifying genotoxic compounds that show differential cytotoxicity against isogenic chicken DT40 cell lines with known DNA damage response pathways - wild type cell line (AID 743012); note: nearly all actives have a fitted effect of over 60% in size; note: potency is the fitted concentration of half-maximal effect
# How it was run: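 Wild type DT40, 300 cells/well, ~0.5 h settle at 37 C/5% CO2; compounds in DMSO added by pintool; 40 h at 37 C/5% CO2; CellTiter-Glo, 30 min RT; luminescence.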
# [3] = qHTS assay for identifying genotoxic compounds that show differential cytotoxicity against isogenic chicken DT40 cell lines with known DNA damage response pathways - Rev3 mutant cell line (AID 743014); note: nearly all actives have a fitted effect of over 55% in size; note: potency is the fitted concentration of half-maximal effect
# [4] = qHTS assay for identifying genotoxic compounds that show differential cytotoxicity against isogenic chicken DT40 cell lines with known DNA damage response pathways - Rad54/Ku70 mutant cell line (AID 743015); note: nearly all actives have a fitted effect of over 60% in size; note: potency is the fitted concentration of half-maximal effect
# [5] = qHTS assay to identify small molecule antagonists of the androgen receptor (AR) signaling pathway - cell viability counter screen (AID 743033; note: nearly all actives have a fitted effect of over 45% in size; note: potency is the fitted concentration of half-maximal effect)
# [6] = qHTS assay to identify small molecule antagonists of the thyroid receptor (TR) signaling pathway - cell viability counter screen (AID 743064); note: nearly all actives have a fitted effect of over 50% in size; note: potency is the fitted concentration of half-maximal effect
# How it was run: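 Counter screen for cytotoxicity: compound plus T3 (1 nM final) on GH3.TRE-Luc cells, 23.5 h at 37 °C, then fluorescence viability readout with CellTiter-Fluor.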
# [7] = qHTS assay to identify small molecule antagonists of the thyroid receptor (TR) signaling pathway (AID 743065); note: potency is the fitted concentration of half-maximal effect; nearly all actives have a fitted effect of over 55% in size
# How it was run: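 Antagonism measured as loss of luciferase signal in GH3 cells stably carrying a TRE-luciferase reporter, co-treated with compound and T3 (1 nM final) for 23.5 h at 37 C. Viability was read in the same well by CellTiter-Fluor.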
# [8] = target: Estrogen receptor (Homo sapiens) (UniProt P03372); experiment: qHTS assay to identify small molecule antagonists of the estrogen receptor alpha (ER-alpha) signaling pathway (AID 743069; active = well fitted curve in the direction sought with a large enough effect in the signal ratio in the repeat runs, not every such curve was filed as active; inconclusive = weak or mixed curves, or effect the other way; inactive = no such curve, though single readings can be large or run the other way; the % refers to the signal ratio; note: potency is the fitted concentration of half-maximal effect)
# Sequence of Estrogen receptor (Homo sapiens) (P03372 whole entry, looked up): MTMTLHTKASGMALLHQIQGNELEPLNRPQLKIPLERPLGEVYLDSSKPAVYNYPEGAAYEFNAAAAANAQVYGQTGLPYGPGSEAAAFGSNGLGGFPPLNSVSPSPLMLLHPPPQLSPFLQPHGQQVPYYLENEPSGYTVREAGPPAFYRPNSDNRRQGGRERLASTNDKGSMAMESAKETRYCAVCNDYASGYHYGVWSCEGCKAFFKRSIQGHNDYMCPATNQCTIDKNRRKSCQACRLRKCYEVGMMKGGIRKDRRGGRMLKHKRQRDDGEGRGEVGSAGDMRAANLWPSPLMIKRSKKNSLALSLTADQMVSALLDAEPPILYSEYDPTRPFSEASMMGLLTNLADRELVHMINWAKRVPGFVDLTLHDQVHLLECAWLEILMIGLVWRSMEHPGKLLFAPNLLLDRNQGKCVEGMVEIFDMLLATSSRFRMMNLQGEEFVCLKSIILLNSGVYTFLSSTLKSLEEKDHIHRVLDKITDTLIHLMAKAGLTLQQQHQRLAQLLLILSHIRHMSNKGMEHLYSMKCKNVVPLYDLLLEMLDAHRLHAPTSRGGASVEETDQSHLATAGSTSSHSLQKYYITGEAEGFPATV
# How it was run: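 ER-alpha-UAS-bla GripTite HEK293 line; 2% charcoal-stripped FBS overnight; plated, 4 hr 37C/5% CO2; cpd in DMSO + 17beta-estradiol, 18 hr 37C; LiveBLAzer B/G FRET substrate 2 hr RT; fluorescence intensity.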
# [9] = qHTS assay to identify small molecule antagonists of the estrogen receptor alpha (ER-alpha) signaling pathway - cell viability counter screen (AID 743074; calls by dose curve;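 note: HEK293 cells carrying ER-alpha-UAS-bla reporter stimulated with 17beta-estradiol; nearly all actives have a fitted effect of over 45% in size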; note: potency is the fitted concentration of half-maximal effect)
# [10] = qHTS assay to identify small molecule antagonists of the estrogen receptor alpha (ER-alpha) signaling pathway using the BG1 cell line (AID 743080; calls by dose curve;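 note: BG1 cells stimulated with 17beta-estradiol alongside compound; nearly all actives have a fitted effect of over 25% in size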; note: potency is the fitted concentration of half-maximal effect)
# How it was run: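 After 5 days in phenol-red-free 10% charcoal-stripped FBS medium, BG1-Luc-4E2 cells were seeded, left 24 h at 37 C, co-treated with compounds and 17beta-estradiol for 21.5 h, then assayed for viability and luciferase.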
# [11] = qHTS assay to identify small molecule antagonists of the estrogen receptor alpha (ER-alpha) signaling pathway using the BG1 cell line - cell viability counter screen (AID 743081);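 note: compound given together with 17beta-estradiol as the ER stimulus; nearly all actives have a fitted effect of over 45% in size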; note: potency is the fitted concentration of half-maximal effect
# Aromatase (Homo sapiens) = Aromatase (Homo sapiens) (UniProt P11511); experiment: qHTS assay to identify aromatase inhibitors (AID 743083); note: nearly all actives have a fitted effect of over 55% in size; note: potency is the fitted concentration of half-maximal effect
# Sequence of Aromatase (Homo sapiens) (P11511 whole entry, looked up): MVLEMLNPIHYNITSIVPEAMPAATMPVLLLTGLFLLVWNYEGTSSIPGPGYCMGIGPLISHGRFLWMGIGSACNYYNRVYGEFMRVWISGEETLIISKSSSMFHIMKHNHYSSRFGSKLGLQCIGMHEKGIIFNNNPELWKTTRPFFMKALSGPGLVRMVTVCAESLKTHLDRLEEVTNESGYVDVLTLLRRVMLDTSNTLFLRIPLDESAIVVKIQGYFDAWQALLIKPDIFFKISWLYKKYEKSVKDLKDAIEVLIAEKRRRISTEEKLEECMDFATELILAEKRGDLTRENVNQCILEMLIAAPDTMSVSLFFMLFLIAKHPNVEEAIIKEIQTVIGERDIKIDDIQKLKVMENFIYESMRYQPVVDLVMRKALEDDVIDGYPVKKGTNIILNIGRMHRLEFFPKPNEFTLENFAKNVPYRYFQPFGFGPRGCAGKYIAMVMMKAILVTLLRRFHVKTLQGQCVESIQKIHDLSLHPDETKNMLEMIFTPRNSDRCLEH
# [12] = qHTS assay to identify small molecule antagonists of the androgen receptor (AR) signaling pathway using the MDA cell line - cell viability counter screen (AID 743041; note: nearly all actives have a fitted effect of over 45% in size; note: potency is the fitted concentration of half-maximal effect)
# How it was run: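 Cells were plated at 3,000 per well and left 5 h. Compounds in DMSO were then pinned in, followed by R1881. After 16 h at 37C, CellTiter-Fluor fluorescence gave viability.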
# [13] = system: thyroid hormone receptor (rat, GH3 cells); experiment: qHTS assay to identify small molecule agonists of the thyroid receptor (TR) signaling pathway (AID 743066; calls by dose curve; note: % is set by controls: 0 for no effect and ±100 for the full control effect)
# [14] = target: Estrogen receptor (Homo sapiens) (UniProt P03372); experiment: qHTS assay to identify small molecule agonists of the estrogen receptor alpha (ER-alpha) signaling pathway (AID 743075; calls by dose curve;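 note: HEK293 GripTite cells with ER-alpha and UAS-driven beta-lactamase reporter; % is set by controls: 0 for no effect and ±100 for the full control effect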); conditions: HEK293 ER-alpha-UAS-bla, beta-lactamase FRET ratio, 18 h; activation: at 70.1 µM (top of the series)
# [15] = target: Estrogen receptor (Homo sapiens) (UniProt P03372); experiment: qHTS assay to identify small molecule agonists of the estrogen receptor alpha (ER-alpha) signaling pathway using the BG1 cell line (AID 743079); conditions: BG1Luc4E2 cells, ERE-luciferase agonist, 22 h; note: % is set by controls: 0 for no effect and ±100 for the full control effect; nearly all actives have a fitted effect of over 20% in size
SMILES,Potency [1],Potency [2],Potency [3],Potency [4],Potency [5],Potency [6],Potency [7],Potency [8],Potency [9],Potency [10],Potency [11],Potency (Aromatase (Homo sapiens)),Potency [12],Potency [13],Potency [14],activation ([15]; at 70.3 µM (top of the series)),activation ([15]; at 32.5 µM (top of the series)),activation ([15]; at 95 µM (top of the series))
CCCCCCCC[P+](CCCCCCCC)(CCCCCCCC)CCCCCCCC,6.13 µM (active),5.42 µM (active),5.42 µM (active),5.42 µM (active),0.971 µM (active),4.3 µM (active),3.05 µM (active),21.7 µM [cytotoxic] (active),15.4 µM (active),1.71 µM (active),8.58 µM (active),1.53 µM (active),,,,,,
CCN1/C(=C/C=C/c2sc3ccccc3[n+]2CC)Sc2ccccc21,21.3 µM (active),0.0266 µM (active),0.0298 µM (active),0.0266 µM (active),3.01 µM (active),1.68 µM (active),0.841 µM (active),,10.7 µM (active),2.98 µM (active),9.44 µM (active),1.5 µM (active),0.75 µM (active),,,,,
CC(C)CCCCCCCCCCCCCCC(=O)O,inactive,inactive,inactive,inactive,inactive,inactive,,,inactive,,inactive,inactive,inactive,inactive,,,,
CCCCCCCCOc1ccccc1C(=O)Nc1ccc(C(=O)OCC[N+](C)(CC)CC)cc1,23.9 µM (active),11.9 µM (active),23.7 µM (active),26.6 µM (active),inactive,26.6 µM (active),26.6 µM (active),,inactive,inactive,inactive,inactive,,,inactive,-29.5% (inactive),,
CCCC1O[C@@H]2C[C@H]3[C@@H]4CCC5=CC(=O)C=C[C@]5(C)[C@H]4[C@@H](O)C[C@]3(C)[C@]2(C(=O)CO)O1 (some centres undefined),inactive,inactive,inactive and 48.6 µM (active),inactive and 68.7 µM (active) and 54.5 µM (active),inactive,inactive,,,inactive,,inactive,inactive,inactive,inactive,,,,
Cc1[nH]nc2c1N=C(c1ccccc1Cl)c1cc([N+](=O)[O-])ccc1N2,19.5 µM (active),0.386 µM (active),0.386 µM (active),0.486 µM (active),43.6 µM (active),27.3 µM (active),19.3 µM (active),,6.92 µM (active),,54.5 µM (active),,,inactive,,,,
Cc1cccc(CN2CCN(C(c3ccccc3)c3ccc(Cl)cc3)CC2)c1 (centres undefined),inactive,9.02 µM (active),5.07 µM (active),9.02 µM (active),inactive,12.7 µM (active),,inactive,inactive,inactive,inactive,inactive,inactive,,inactive,,-3.05% (inactive),
O=CC=C(c1ccccc1)c1ccccc1,inactive,38.9 µM (active),27.5 µM (active),17.4 µM (active),22.1 µM (active),34.7 µM (active),13.8 µM (active),27.8 µM [inconclusive] (active),,69.1 µM (active),inactive,,,inactive,inactive,,,-5.89% (inactive)
O=[N+]([O-])c1cc([N+](=O)[O-])c2ccc(S(=O)(=O)O)cc2c1O,inactive,inactive,inactive,inactive,inactive,,,,inactive,,54.2 µM (active),,27.1 µM (active),,,,,
CCOc1nc2cccc(C(=O)OC(C)OC(=O)OC3CCCCC3)c2n1Cc1ccc(-c2ccccc2-c2nn[nH]n2)cc1 (centres undefined),38.9 µM (active),34.3 µM (active),19.3 µM (active),17.2 µM (active),30.9 µM (active),,,,,inactive,inactive,48.5 µM (active),,,,,,
CC(C)c1ccc2c(c1)CC[C@H]1[C@](C)(CN)CCC[C@]21C,38.9 µM (active),5.45 µM (active),6.11 µM (active),5.45 µM (active),21.9 µM (active),10.9 µM (active),12.2 µM (active),,49 µM (active),,,19.3 µM (active),,,,,,
CNc1ccc(O)cc1,54.8 µM (active),7.68 µM (active),6.1 µM (active),10.8 µM (active),38.8 µM (active),,,,,,,15.3 µM (active),61 µM (active),inactive,,,,
CCC1=C[C@@H]2CN(C1)Cc1c([nH]c3ccccc13)[C@@](C(=O)OC)(c1cc3c(cc1OC)N(C)[C@H]1[C@@](O)(C(=O)OC)[C@H](OC(C)=O)[C@]4(CC)C=CCN5CC[C@]31[C@@H]54)C2,inactive,0.075 µM (active),0.0841 µM (active),0.119 µM (active),inactive,4.73 µM (active),1.88 µM (active),,inactive,inactive,,inactive,,,,,,
CCN(C(=O)c1cc(C)cc(OC[C@H](C)Nc2ccncc2)c1)C(C)C,inactive,19.1 µM (active),19.1 µM (active),17 µM (active),inactive,,,,inactive,,inactive,inactive,inactive,inactive,,,,
